This note sets out measurements from PubChem BioAssay (NCI).

Test [1] can be described thus: NCI Yeast Anticancer Drug Screen. Data for the rad50 strain (AID 155).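 Also: 0% = growth of vehicle-only cultures of the same strain.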 Particulars: S. cerevisiae rad50 strain growth inhibition; at 50.0 µM; hits give high values. An outline of the steps:
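Cells are treated with compound, grown, and their growth is then scored against vehicle-only cultures of the same repair-deficient yeast strain.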

The nature of test [2]: NCI Yeast Anticancer Drug Screen. Data for the mec2-1 strain (AID 157). The following applies: S. cerevisiae mec2-1 strain, at 50.0 µM, hits give high values. Put shortly:
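Strain: mec2-1 (DNA repair/cell cycle alteration). Compound exposure, then growth measured; inhibition expressed relative to vehicle.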

A short description of test [3]: NCI Yeast Anticancer Drug Screen. Data for the sgs1 mgt1 strain (AID 161).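 Also: 0% = growth of cultures given vehicle only.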 The following applies: S. cerevisiae sgs1 mgt1 strain, at 50.0 µM, hits give high values. An outline of the steps:
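Read-out: growth inhibition vs vehicle controls. Cells: mutant yeast strain deficient in DNA damage repair.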

A short description of test [4]: NCI Yeast Anticancer Drug Screen. Data for the cln2 rad14 strain (AID 165).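 Also: 0% = growth equal to vehicle treated cultures.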 The following applies: S. cerevisiae cln2 rad14 strain, at 50.0 µM, hits give high values. Put shortly: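 Compounds are applied to the cln2 rad14 yeast strain, and growth is then compared with that of vehicle-treated cultures to give inhibition.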
A short description of test [5]: NCI Yeast Anticancer Drug Screen. Data for the bub3 strain (AID 167). Particulars: S. cerevisiae bub3 mutant strain, at 50.0 µM, hits give high values. An outline of the steps: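 Part of a panel of yeast mutants defective in DNA damage repair or cell cycle regulation. Each strain is grown with compound, and inhibition is calculated relative to solvent-treated cultures.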

The nature of test [6]: NCI Yeast Anticancer Drug Screen. Data for the mlh1 rad18 strain (AID 175). The following applies: S. cerevisiae mlh1 rad18 strain growth inhibition; at 50.0 µM; hits give high values. An outline of the steps: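 Read-out is yeast growth inhibition, calculated against vehicle-only controls. The compound was applied to a strain engineered with DNA damage repair alterations.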

Compounds without any hit were thinned out: in the full panel of roughly 79,000, 15% have a hit. A number with no mark means an inactive call. The source made the active and inactive calls. Rule as the data show it: active = growth inhibition above about 70%; inactive = the rest. Where a SMILES comes first, the peptide text is derived from it. The star is where a group is joined. Boc = CC(C)(C)OC(=O)*

With `COc1ccc(N2C(=O)CC(c3cc(OC)c(OC)c(OC)c3)CC2=O)cc1`, the growth inhibition was -3.7% in test [1]; -20.5% in test [2]; 10.4% in test [3]; 3.1% in test [4]; 8.25% in test [5]; -2.75% in test [6].
As for `CCCCCN(CCCCC)CC(O)c1cc(-c2ccccc2)nc2c(Cl)cc(Cl)cc12` (stereo unspecified), the growth inhibition in test [1] is 42%; in test [2], -1.1%; in test [3], 26.5%; in test [4], 18%; in test [5], 46.5%; in test [6], 39.1%.
For the compound `Cc1c(C)n2c(=O)n(-c3ccccc3)c(=O)n2c1=O`, the growth inhibition in test [1] is -38%; in test [2], -27.1%; in test [3], -5.55%; in test [4] it was -27.2%; in test [5] it was -7.75%; in test [6], -1.85%.
As for `CC(=O)c1ccccc1C(=O)O`, the growth inhibition is 6.05% in test [1]; 7.45% in test [2]; -6.65% in test [3]; 7.6% in test [4]; 6.25% in test [5]; -9.55% in test [6].
On to `CC1(O)C=CC2CCC1C2O` (stereo unspecified), for which the growth inhibition is 11.9% in test [1]; -2.55% in test [2]; 10% in test [3]; 19.2% in test [4]; 0.15% in test [5]; 19.6% in test [6].
With `COc1ccc(OC)c2c(NCCNCCO)cc(NCCNCCO)nc12`, the growth inhibition in test [1] was 15.2%; in test [2], -4.75%; in test [3], -15.7%; in test [4], 0%; in test [5] it was -3.2%; in test [6] it was 7.5%.
Turning to `COc1ccc(/C(Cl)=C/c2cc(OC)ccc2OC)cc1`, the growth inhibition in test [1] is -5.1%; in test [2], -10.7%; in test [3], -26.9%; in test [4], -0.25%; in test [5], -30.2%; in test [6], -9.05%.
`Cc1cc(=O)n2nc(SCc3ccccc3)sc2n1`: the growth inhibition in test [1] is 11.3%; in test [2] it was 8.2%; in test [3] it was 28.9%; in test [4], 1.9%; in test [5] it was 3.5%; in test [6] it was -8.95%.
On to `Clc1ccccc1C1OCCCO1`, for which the growth inhibition was -0.95% in test [1]; 15.1% in test [2]; -22.4% in test [3]; -29.8% in test [4]; -8.1% in test [5]; -6.1% in test [6].
On to `CC(=O)c1cc2c(cc1C)C(C)(C)CCC2C` (stereo unspecified), for which the growth inhibition was -0.75% in test [1]; -24.8% in test [2]; -7.3% in test [3]; -5% in test [4]; 7.35% in test [5]; 2.3% in test [6].
Take `CCc1c(C)c(C)c(C)c(C)c1C(C)=O`: the growth inhibition is -5% in test [1]; -22.4% in test [2]; -7.35% in test [3]; 20.1% in test [4]; 6.4% in test [5]; -26.6% in test [6].
In the case of `CSCCC(NC(=O)C(CC(C)C)NC(=O)CNC(=O)OC(C)(C)C)C(=O)N(C)C` (stereo not drawn) (Boc-Gly-Leu-Met-NMe2; configuration not given here), the growth inhibition in test [1] was 6.6%; in test [2] it was -5.15%; in test [3] it was -3.9%; in test [4], -2.8%; in test [5], -0.1%; in test [6], -3%.
As for `O=C1CCSC(=S)N1c1ccc(F)cc1F`, the growth inhibition in test [1] was 18%; in test [2], 4.65%; in test [3], 18.4%; in test [4], 28.9%; in test [5] it was 4.7%; in test [6] it was -1.15%.
With `Cc1ccccc1NC(=O)CN1CCCC(C)C1` (stereo unspecified), the growth inhibition in test [1] is 10.7%; in test [2], -34.8%; in test [3], 0.9%; in test [4], 11.3%; in test [5], -16.2%; in test [6] it was 5.45%.
Turning to `CC(=O)C(N=Nc1ccc(S(=O)(=O)NC2NCCC(C)N2)cc1)C(=O)Nc1ccccc1C` (stereo unspecified), the growth inhibition in test [1] was 55.1%; in test [2], 15.8%; in test [3] it was 48%; in test [4], 25.6%; in test [5], 0.7%; in test [6], 42.5%.
Turning to `c1ccc2[nH]c3c(N=NC4=NCCN4)c4ccccc4c-3nc2c1`, the growth inhibition in test [1] is -10.5%; in test [2], -56.2%; in test [3], 10.1%; in test [4], -5.85%; in test [5] it was -15.3%; in test [6], 12.8%.
In the case of `OCCCCC1COC(c2ccccc2)O1` (stereo unspecified), the growth inhibition was 2.55% in test [1]; -14.6% in test [2]; -10.9% in test [3]; -35% in test [4]; -16.6% in test [5]; 1.1% in test [6].
For the compound `CSc1ccc(NC(=O)Oc2cc(C)c(Cl)cc2C(C)C)cc1`, the growth inhibition is 39.6% in test [1]; 94.8% (active) in test [2]; 91.8% (active) in test [3]; 15.8% in test [4]; 97.8% (active) in test [5]; 93.5% (active) in test [6].
With `Cc1ccc(-c2c(C#N)c(-c3ccccc3)n(NS(=O)(=O)c3ccccc3)c(=O)c2C#N)cc1`, the growth inhibition in test [1] is 42.1%; in test [2] it was 49.8%; in test [3], 47.1%; in test [4], 51.2%; in test [5], 49.6%; in test [6], 51.1%.
For the compound `CNc1ccccc1C`, the growth inhibition in test [1] was 37.6%; in test [2], -15.4%; in test [3] it was -8.1%; in test [4], -82.1%; in test [5], 18.9%; in test [6], 23%.
With `O=C(Cc1ccc([N+](=O)[O-])cc1)ON1C(=O)CCC1=O`, the growth inhibition in test [1] was -11.8%; in test [2] it was 2.65%; in test [3] it was -4.65%; in test [4] it was -18.9%; in test [5], -20.1%; in test [6], 6%.
